# Source: the supplement of paper PMC7156485
# ± gives the standard deviation of the averaged measurements.
# Key:
# Details in all cases: concentration: 10 µM; 24 h
# HCC1569 [1] = test: cell number relative to DMSO (% of DMSO); higher = more cells (less growth inhibition / toxicity)
# Procedure, shortened: (§1)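 H1.0 nuclear intensity or cell number is expressed as percent of the plate control, with the median of replicates taken. HCC1569 and TDF cells were treated with compounds at 10 µM for 24 h at 37 °C, in triplicate, then fixed and immunostained for H1.0 with DAPI as a nuclear stain. HCC1569 values were smoothed to correct for positional effects.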
# TDF [2] = test: as above
# Procedure, shortened: as §1
# TDF [3] = test: H1.0 immunofluorescence intensity relative to DMSO (% of DMSO); higher = stronger H1.0 induction, active = 120 or more
# Procedure, shortened: as §1
# HCC1569 [4] = test: H1.0 immunofluorescence intensity relative to DMSO (% of DMSO); higher = stronger H1.0 induction, active = 140 or more
# Procedure, shortened: as §1
# 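Throughout, for H1.0 immunofluorescence intensity relative to DMSO: TDF is a line of transformed human dermal fibroblasts of mesenchymal origin.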
# 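Throughout, for cell number relative to DMSO: TDF denotes transformed human dermal fibroblasts of mesenchymal origin.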
Structure (SMILES),cell number (HCC1569 [1]),cell number (TDF [2]),H1.0 immunofluorescence intensity (TDF [3]),H1.0 immunofluorescence intensity (HCC1569 [4])
Cc1c(C)c2c(c(C)c1O)CCC(C)(C(=O)O)O2 (configuration not stated) [Trolox],101,101,94.4 (inactive),91.3 (inactive)
O=C(O)c1ccccc1Nc1cccc(OCc2ccc3ccccc3n2)c1,104,97.2,91.5 (inactive),106 (inactive)
CC(C)NCC(O)COc1cccc2ccccc12.Cl [(S)-Propranolol hydrochloride],74.5,95.9,87.7 (inactive),230 (active)
Cl.NC(N)=NC(=O)c1nc(Cl)c(N)nc1N [Amiloride hydrochloride],99.3,100,97.6 (inactive),96.9 (inactive)
"Clc1ccc(C(c2ccccc2Cl)C(Cl)Cl)cc1 (configuration not stated) [1-(2-Chlorophenyl)-1-(4-chlorophenyl)-2,2-dichloroethane]",96.1,106,98.3 (inactive),92.9 (inactive)
"COC(=O)C=Cc1cc(O)ccc1O [2,5-Dihydroxycinnamic acid methyl ester]",104,103,91.7 (inactive),93.6 (inactive)
O=c1onc2cnc3ccccc3n12,101,97.5,103 (inactive),106 (inactive)
CC(=O)O.O=C(NCC1CCCCN1)c1cc(OCC(F)(F)F)ccc1OCC(F)(F)F (configuration not stated) [Flecainide acetate],102 ± 3.6,101 ± 1.2,91.5 (inactive),107 (inactive)
"CCCCCC(O)C=CC1C(O)CC(O)C1CC=CCCCC(=O)O (configuration not stated) [9b,11a Prostaglandin F2]",100,98,93.3 (inactive),97.5 (inactive)
COc1cc(CC(=O)O)ccc1O [4-Hydroxy-3-methoxyphenylacetic acid],105,106,102 (inactive),97 (inactive)
COc1cc2nc(N3CCN(C(=O)C4COc5ccccc5O4)CC3)nc(N)c2cc1OC.CS(=O)(=O)O (configuration not stated) [Doxazosin mesylate],99.9,103,95.5 (inactive),110 (inactive)
CCCn1c(=O)c2[nH]c(-c3ccc(OCC(=O)Nc4ccc(C#N)cc4)cc3)nc2n(CCC)c1=O,105,114,96.6 (inactive),102 (inactive)
N#Cc1cnc2cnc(NCc3cccnc3)cc2c1Nc1ccc(F)c(Cl)c1 [Tpl2 Kinase Inhibitor],69.9,74.3,92.6 (inactive),185 (active)
O=C(O)CCCCC=CCC(O)C=CC=CC=CC(O)CCCC(=O)O (configuration not stated) [20-Carboxy-leukotriene B4],102,103,91.1 (inactive),102 (inactive)
CCCCN1CC(O)C(O)C(O)C1CO (configuration not stated) [Miglustat],100,95.6,97.2 (inactive),114 (inactive)
O=c1c(-c2ccc(O)cc2)coc2cc(O)ccc12 [Daidzein],101 ± 2.1,107 ± 14,92.4 (inactive),94.6 (inactive)
Br.CN1C2CCC1CC(OC(=O)C(O)c1ccccc1)C2 (configuration not stated),102,97.5,97.2 (inactive),94.6 (inactive)
O=C(O)CCCC=CCC=CC=CC(O)CC=CCCCCCO (configuration not stated),101,92.6,98.3 (inactive),101 (inactive)
COc1ccc(-c2ccc3c(N4CCOCC4)nc(N4CC(C)OC(C)C4)nc3n2)cc1CO (configuration not stated),73,78.1,87.6 (inactive),164 (active)
C=C(CC)C(=O)c1ccc(OCC(=O)O)c(Cl)c1Cl [Ethacrynic Acid],100,101,95.9 (inactive),100 (inactive)
COC(=O)C(N)Cc1ccc(Cl)cc1.Cl (racemic) [DL-p-Chlorophenylalanine methyl ester hydrochloride],97.3,92.3,107 (inactive),104 (inactive)
Cc1cc(N)c2ccccc2[n+]1CCCCCCCCCC[n+]1c(C)cc(N)c2ccccc21.[Cl-].[Cl-] [Dequalinium dichloride],74.8,64.1,102 (inactive),123 (inactive)
CC(=O)OCC(CCn1cnc2cnc(N)nc21)COC(C)=O [Famciclovir],103,97.4,99.2 (inactive),111 (inactive)
